High-throughput results from PubChem BioAssay.
An excerpt weighted towards active compounds, which were near 12% of everything screened.
Pf growth 96h – P. falciparum growth inhibition at 96 hours; P. falciparum luciferase reporter growth, 96 h; Potency, µM (top dose mostly 28.7 µM), actives largely listed as inhibitors; actives 6.9% (n = 320,000)
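Parasite growth measured via integrated firefly luciferase reporter in P. falciparum. Infected erythrocytes at 2% hematocrit, 0.05% parasitemia final were treated 96 hours at 37 C under 5% CO2, and luminescence was read.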
HCV inh – HCV inhibition | Huh7.5.1 HCVcc-Cre infection, luciferase reporter, 44 h | actives 3.4% (n = 340,000) | Potency, µM (highest dose often 41.8 µM), usual class: inhibitors
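Luciferase read-out (15 sec integration) after a 15 min room-temperature substrate step quantifies HCVcc-Cre infection. Cells, 1,000 per well, had compound added 4 h post-plating, then virus at ~0.5 moi, and were cultured 44 h.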
Pf growth 48h – inhibits P. falciparum growth in the first generation, 48 h; P. falciparum luciferase growth in erythrocytes, 48 h; Potency, µM (series often up to 28.7 µM), hits mostly inhibitors; actives 5.9% (n = 310,000)
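Luminescence readout; reporter = integrated firefly luciferase in P. falciparum. RBC culture at 2% hematocrit, 0.1% parasitemia final, 37 C/5% CO2; decreased signal taken as growth inhibition.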
NS1 function inh – influenza NS1 inhibition. Potency, µM (highest dose often 46.1 µM). actives 0.4% (n = 270,000); calls by dose curve; further: actives are rising curves; nearly all actives have a fitted effect of over 50% in size
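Growth recovery, yeast-based: influenza A NS1 expressed in S. cerevisiae causes slow growth, and suppressors are detected by OD600. The parent strain without NS1 is used as positive control.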
SARS PLpro yeast-1 – blocks SARS-CoV papain-like protease in a yeast assay | actives 0.19% (n = 330,000) | AID 485353 | S. cerevisiae expressing SARS-CoV PLpro, growth rescue | Potency, µM (series often up to 32.9 µM), actives largely listed as activators; calls by dose curve; further: nearly all actives have a fitted effect of over 55% in size
AMA1-RON2 inh – inhibitors of Plasmodium falciparum AMA1-RON2 interaction; AlphaScreen AMA1-biotinylated RON2 peptide binding; Potency, µM (highest dose often 58.2 µM), most hits filed as inhibitors; actives 0.2% (n = 360,000); further: nearly all actives have a fitted effect of over 45% in size
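AMA1 (3D7) with his tag at 25 nM final met compounds first, then biotinylated RON2 peptide at 25 nM; detection used donor plus acceptor beads, 10 µg/mL apiece, read by AlphaScreen after 30 min at room temperature.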
SARS PLpro yeast-2 – Inhibits SARS-CoV PLP in yeast, hit validation. shares compounds with SARS PLpro yeast-1. yeast expressing SARS-CoV PLpro, growth phenotype rescue. calls only. actives 19% (n = 1,000). AID 652038; call rule not given here
Hits are given with their value; – = inactive; ? = inconclusive; · = no result given; + = active, no number; [ ] = another dose, or the depositor's remark. Unless noted, the call rests on the fitted dose curve; in most records, active means well fitted curve in the direction sought with a large enough effect; inconclusive means small, poorly fitted or top-dose-only effect, or another doubt; inactive means no such curve, though single readings can be large; an effect the other way counts as inactive or inconclusive.

SMILES | Pf growth 96h | HCV inh | Pf growth 48h | NS1 function inh | SARS PLpro yeast-1 | AMA1-RON2 inh | SARS PLpro yeast-2
CNC(=O)NC1CCCc2ccccc21 (stereo unspecified) | – | – | – | – | ? | ? | –
CCOC(=O)[C@H]1[C@H]2COc3ccc(Br)cc3[C@@H]2N2C(=O)CN(Cc3ccco3)C(=O)[C@@]12C | ? | – | ? | · | ? | – | –
O=C(Nc1nc2ccccc2n1CCN1CCOCC1)c1cn(-c2ccccc2)nc1-c1ccccc1 | ? | 10µM | 10µM | – | ? | – | ?
O=C(/C=C/c1ccco1)Oc1cc(Br)cc(/C=N/NC(=O)c2ccccc2O)c1 | – | ? | 1.9µM | – | · | – | –
CC1(C)Cc2cccc(OCC(=O)OCC(=O)Nc3ccc(S(N)(=O)=O)cc3)c2O1 | · | · | · | · | · | – | ·
CCN(C(=O)CSc1nnc(-c2ccccc2)o1)c1c(N)n(Cc2ccccc2)c(=O)[nH]c1=O | ? | – | – | · | ? | – | –
CCOC(=O)C1(Cc2ccccc2)CCCN(C(=O)COc2ccccc2OC)C1 (stereo unspecified) | · | · | · | · | · | – | ·
Cc1[nH]c(=S)sc1Cc1ccc(Cl)c(Cl)c1 | – | – | – | – | ? | · | +
CCOC(=O)c1[nH]c2ccc(Br)cc2c1NC(=O)CCN1CCCCC1 | ? | · | ? | – | – | · | ·
CCn1c(=O)c(C(=O)NCCc2ccccc2)c(O)c2ccccc21 | – | – | ? | – | – | – | ·
O=C(c1cccs1)N1CCc2ccccc2C1 | – | – | – | – | – | – | ·
COc1ccc(S(=O)(=O)N(CCc2ccccc2)CC(=O)O)cc1Cl | · | – | – | – | ? | – | –
O=C(NCCCN1CCOCC1)C(c1ccccc1)c1ccccc1 | – | – | – | – | – | – | ·
CS(=O)(=O)N1CCN(c2ccccc2NC(=O)Cc2ccccc2)CC1 | – | – | – | – | – | – | ·
COC(=O)c1cccc(NC(=O)CC2C(=O)NCCN2C(=O)c2ccc(F)cc2F)c1 (stereo unspecified) | – | – | ? | – | – | – | ·
Cc1ccc(-c2cc(C(=O)N3CCOCC3)c3cc(C)ccc3n2)cc1 | – | ? | – | – | – | – | ·
O=C1C(c2ccccc2)=C(N2CC2)c2ccccc21 | 3.7µM | – | 5.9µM | – | ? | 28µM | –
Cn1cc(/C=N/n2cnc3scc(-c4ccccc4)c3c2=O)c2ccccc21 | 3.3µM | 6.3µM | – | – | ? | – | +
Cc1c(OCC(=O)NCCN2CCOCC2)ccc2c1oc(=O)c1ccccc12 | ? | ? | ? | – | ? | – | ·
O=C(NCc1cccs1)c1ccc2sc([C@@H]3O[C@H](CO)[C@H](O)[C@H](O)[C@H]3O)nc2c1 | · | · | · | · | · | – | ·
Cc1ccc(C(=O)NCCc2nnc3ccc(NCCCN4CCOCC4)nn23)cc1 | – | – | – | – | – | – | ·
O=C(COc1cccc(NC(=O)c2cccc([N+](=O)[O-])c2)c1)c1ccc(F)cc1 | ? | ? | ? | – | – | – | ·
Nc1nc(SCC(=O)OCc2ccccc2)[nH]c(=O)c1NC(=O)c1ccco1 | – | – | – | – | ? | – | –
Cc1ccc(N=Nc2ccc(O)c3ncccc23)cc1 | ? | ? | 0.47µM | – | 4µM | – | –
CCCCc1ccc(NC(=S)NN2CCOCC2)cc1 | – | – | – | – | 10µM | – | +
COc1cccc(OCCSc2nc(N)cc(N)n2)c1 | – | ? | · | – | · | – | –
CSCCC(NC(=O)c1ccc(Cl)cc1Cl)C(=O)NNC(=O)c1ccncc1 (stereo unspecified) | – | – | – | · | – | – | ·
COc1ccc(N(CN2C(=O)c3ccccc3C2=O)C(=O)COc2ccc(Cl)cc2Cl)cc1 | – | – | – | – | 13µM | – | –
N#Cc1c(NC(=O)CSc2nnc(-c3ccco3)n2-c2ccccc2)sc2c1CCC2 | · | – | – | – | – | – | ·
CCCN(CC(=O)Nc1ccccc1OC)C(=O)CSC(=S)N1CCCC1 | ? | ? | ? | · | – | – | ·
